Test [1] has as its target human Peroxisome Proliferator-activated Receptor delta (PPARd), PPARD (gene 5467) (UniProt Q03181). Nature of the test: ATG_PPARd_TRANS: Attagene TRANS-FACTORIAL HepG2 Assay for human Peroxisome Proliferator-activated Receptor delta (PPARd) (AID 2283002). The method in brief:
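Transient HepG2 transfection (multiple GAL4-UAS RTUs, chimeric receptor-Gal4); 24 h dosing; total RNA → oligo(dT) RT → PCR → 6-FAM primer extension → HpaI cut → CE. Positive direction vs DMSO.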

Read-out in test [2]: Intercellular Adhesion Molecule 1 (ICAM1), ICAM1 (gene 3383)
Put plainly: BSK_3C_ICAM1: BioMAP Diversity Plus: 3C Assay for Intercellular Adhesion Molecule 1 (ICAM1) Biomarker Activity (AID 2283003; active means hit-call score of the fitted dose curve at least 0.9, where 1 is the maximum; inactive means score below 0.9). The conditions noted are these: primary human endothelial cells (HUVEC); actives raise or lower the signal. Put shortly:
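HUVEC primary cells stimulated under 3C conditions; ICAM1 measured by ELISA 24 h after compound dosing. Curves fitted bidirectionally against the DMSO baseline. Overt cytotoxicity checked by SRB staining of parallel cultures.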

The target of test [3] is human Retinoic Acid Receptor beta (RARb), RARB (gene 5915) (UniProt P10826). Put plainly: ATG_RARb_TRANS: Attagene TRANS-FACTORIAL HepG2 Assay for human Retinoic Acid Receptor beta (AID 2283004). The method in brief:
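HepG2 cells transiently transfected with multiplexed GAL4-UAS reporter units expressing chimeric NR–Gal4 fusions; 24 h compound exposure. Reporter mRNA quantified by RT-PCR, 6-FAM labelling, HpaI digestion and capillary electrophoresis; gain-of-signal fitted against DMSO baseline.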

The nature of test [4]: BSK_3C_Proliferation: Cell Proliferation Assessment in the BioMAP Diversity Plus: 3C Assay (AID 2283006; active means hit-call score of the fitted dose curve at least 0.9, where 1 is the maximum; inactive means score below 0.9;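 on AC50: potency may reflect either rise or fall in cell number versus DMSO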). The conditions noted are these: primary human endothelial cells (HUVEC). Put shortly: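 Subconfluent HUVEC (3C system) cultured with chemical; relative cell number read at 48 h by sulforhodamine B total-protein staining (0.1% SRB after 10% TCA fixation, 560 nm). Bidirectional fit relative to DMSO.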

Test [5] deals with Peroxisome proliferator-activated receptor gamma (Homo sapiens) (UniProt P37231). Nature of the test: ATG_PPARg_TRANS: Attagene TRANS-FACTORIAL HepG2 Assay for human Peroxisome Proliferator-activated Receptor-gamma (PPARg) (AID 2283007). The method in brief: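 HepG2 cells transiently transfected with multiplexed GAL4-UAS reporter units and exogenous chimeric NR-Gal4 proteins; reporter mRNA quantified after 24 h compound exposure by RT-PCR, fluorescent labelling, HpaI digestion and capillary electrophoresis; gain-of-signal fitted versus DMSO baseline.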
Sequence of Peroxisome proliferator-activated receptor gamma (Homo sapiens) (P37231 whole entry, looked up, the tested form may be a part): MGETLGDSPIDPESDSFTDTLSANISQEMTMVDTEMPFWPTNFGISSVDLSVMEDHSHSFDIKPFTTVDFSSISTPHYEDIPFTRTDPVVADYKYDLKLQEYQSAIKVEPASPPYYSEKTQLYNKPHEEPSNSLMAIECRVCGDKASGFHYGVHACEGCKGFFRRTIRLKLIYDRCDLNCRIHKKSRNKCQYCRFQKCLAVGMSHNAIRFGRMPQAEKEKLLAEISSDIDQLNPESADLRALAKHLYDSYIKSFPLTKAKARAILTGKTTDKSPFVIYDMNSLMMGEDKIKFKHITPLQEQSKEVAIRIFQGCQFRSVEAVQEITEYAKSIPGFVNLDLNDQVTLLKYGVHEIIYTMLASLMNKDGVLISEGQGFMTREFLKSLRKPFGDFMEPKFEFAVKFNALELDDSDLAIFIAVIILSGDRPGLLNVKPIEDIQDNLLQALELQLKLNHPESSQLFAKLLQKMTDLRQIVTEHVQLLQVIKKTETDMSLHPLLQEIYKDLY

The target of test [6] is Retinoic acid receptor RXR-alpha (Homo sapiens) (UniProt P19793). Nature of the test: ATG_RXRa_TRANS: Attagene TRANS-FACTORIAL HepG2 Assay for human Retinoid X Receptor alpha (RXRa) (AID 2283012). Put shortly: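 HepG2 cells transiently transfected with GAL4-UAS reporter units and chimeric RXRa-Gal4 protein, treated 24 h. Reporter mRNA measured by RT-PCR, fluorescent labelling, HpaI digestion and capillary electrophoresis. Induction fitted against DMSO.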
Sequence of Retinoic acid receptor RXR-alpha (Homo sapiens) (P19793 whole entry, looked up, the tested form may be a part): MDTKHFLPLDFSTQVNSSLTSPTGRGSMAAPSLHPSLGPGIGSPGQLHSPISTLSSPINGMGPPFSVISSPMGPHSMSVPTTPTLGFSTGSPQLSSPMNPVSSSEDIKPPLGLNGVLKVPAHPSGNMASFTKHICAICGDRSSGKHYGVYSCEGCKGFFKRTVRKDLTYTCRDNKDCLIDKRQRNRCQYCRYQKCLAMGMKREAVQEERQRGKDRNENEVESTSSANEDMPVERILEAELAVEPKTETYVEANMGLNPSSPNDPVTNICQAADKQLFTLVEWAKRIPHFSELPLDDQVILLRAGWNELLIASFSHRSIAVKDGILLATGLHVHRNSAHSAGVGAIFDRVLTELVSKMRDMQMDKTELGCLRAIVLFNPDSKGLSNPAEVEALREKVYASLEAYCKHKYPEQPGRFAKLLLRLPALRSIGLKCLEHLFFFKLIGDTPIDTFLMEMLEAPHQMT

In test [7] the target is human Retinoid X Receptor beta (RXRb), RXRB (gene 6257) (UniProt P28702). Put plainly: ATG_RXRb_TRANS: Attagene TRANS-FACTORIAL HepG2 Assay for human Retinoid X Receptor beta (RXRb) (AID 2283013). The method in brief:
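HepG2 cells were transiently transfected with multiplexed GAL4-UAS reporters and a chimeric RXRb-Gal4 construct, then exposed for 24 h. Reporter mRNA was quantified by RT-PCR, FAM labeling, HpaI digestion and capillary electrophoresis; gain of signal was scored against DMSO.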

For test [8], the target named is human Thyroid Receptor alpha (THRa1), THRA (gene 7067) (UniProt P10827). Put plainly: ATG_THRa1_TRANS: Attagene TRANS-FACTORIAL HepG2 Assay for human Thyroid Receptor alpha (THRa1) (AID 2283014). The method in brief:
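HepG2 cells transiently transfected with multiplexed GAL4-UAS reporter units for exogenous chimeric THRa1-Gal4; reporter mRNA measured 24 h after dosing by RT-PCR, 6-FAM labelling, HpaI digestion and capillary electrophoresis. Gain-of-signal fitted versus DMSO baseline.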

Read-out in test [9]: E-selectin (Homo sapiens) (UniProt P16581)
Nature of the test: BSK_3C_Eselectin: BioMAP Diversity Plus: 3C Assay for Eselectin Biomarker Activity (AID 2283015; active means hit-call score of the fitted dose curve at least 0.9, where 1 is the maximum; inactive means score below 0.9;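 on outcome: cell surface E-selectin protein quantified by ELISA 24 h after dosing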). The conditions noted are these: primary human endothelial cells (HUVEC); actives raise or lower the signal. The method in brief: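 Primary human umbilical vein endothelial cells (3C system) were dosed with chemical and cell-surface E-selectin measured by ELISA 24 h later. Bidirectional curve fitting used DMSO as negative control and baseline.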

Read-out in test [10]: Interleukin-1 alpha (IL1a), IL1A (gene 3552)
Put plainly: BSK_BE3C_IL1a: BioMAP Diversity Plus: BE3C Assay for Interleukin-1 alpha (IL1a) Biomarker Activity (AID 2283016; active means hit-call score of the fitted dose curve at least 0.9, where 1 is the maximum; inactive means score below 0.9). The conditions noted are these: primary human bronchial epithelial cells; actives raise or lower the signal. Put shortly:
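Human primary bronchial epithelial cells, 24 h chemical exposure; IL-1a quantified by ELISA, fitted bidirectionally against DMSO. Cytotoxicity assessed in parallel by SRB total-protein staining at the time of measurement.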

Read-out in test [11]: Monocyte Chemoattractant Protein-1 (MCP1), CCL2 (gene 6347)
Put plainly: BSK_3C_MCP1: BioMAP Diversity Plus: 3C Assay for Monocyte Chemoattractant Protein-1 (MCP1) Biomarker Activity (AID 2283017; active means hit-call score of the fitted dose curve at least 0.9, where 1 is the maximum; inactive means score below 0.9). The settings on record: primary human endothelial cells (HUVEC); actives raise or lower the signal. Put shortly: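 Primary human umbilical vein endothelial cells (3C system) were exposed to test chemical for 24 h, after which MCP-1 was quantified by ELISA. Activity was fitted bidirectionally against DMSO as negative control and baseline.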

Read-out in test [12]: Monocyte Chemoattractant Protein-1 (MCP1), CCL2 (gene 6347)
Put plainly: BSK_4H_MCP1: BioMAP Diversity Plus: 4H Assay for Monocyte Chemoattractant Protein-1 (MCP1) Biomarker Activity (AID 2283018; active means hit-call score of the fitted dose curve at least 0.9, where 1 is the maximum; inactive means score below 0.9). The conditions noted are these: primary human endothelial cells (HUVEC); actives raise or lower the signal. Put shortly:
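Human umbilical vein endothelial cells (4H system) exposed to chemicals for 24 h in 96-well format. MCP-1 measured by ELISA; bidirectional fitting against DMSO, with SRB total-protein staining in parallel cultures for cytotoxicity.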

Read-out in test [13]: Human Leukocyte Antigen - DR isotype (HLADR), HLA-DRA (gene 3122)
Put plainly: BSK_3C_HLADR: BioMAP Diversity Plus: 3C Assay for Human Leukocyte Antigen - DR isotype (HLADR) Biomarker Activity (AID 2283019; active means hit-call score of the fitted dose curve at least 0.9, where 1 is the maximum; inactive means score below 0.9;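 on outcome: ELISA of cell-surface HLA-DR on HUVEC 24 h after dosing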). The conditions noted are these: primary human endothelial cells (HUVEC); actives raise or lower the signal. The method in brief:
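Primary human umbilical vein endothelial cells (3C system) were dosed with compound and cell-surface HLA-DR was quantified by ELISA at 24 h. Activity was fitted bidirectionally against DMSO as negative control and baseline.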

Read-out in test [14]: Interleukin-8 (IL8), CXCL8 (gene 3576)
Put plainly: BSK_3C_IL8: BioMAP Diversity Plus: 3C Assay for Interleukin-8 (IL8) Biomarker Activity (AID 2283020; active means hit-call score of the fitted dose curve at least 0.9, where 1 is the maximum; inactive means score below 0.9). The conditions noted are these: primary human endothelial cells (HUVEC); actives raise or lower the signal. The method in brief: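 Primary human umbilical vein endothelial cells were dosed for 24 h. IL-8 was quantified by ELISA and fitted bidirectionally against DMSO. Cytotoxicity was assessed in parallel cultures by SRB staining at 560 nm.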

Read-out in test [15]: Monokine induced gamma interferon (MIG), CXCL9 (gene 4283)
Put plainly: BSK_3C_MIG: BioMAP Diversity Plus: 3C Assay for Monokine induced gamma interferon (MIG) Biomarker Activity (AID 2283021; active means hit-call score of the fitted dose curve at least 0.9, where 1 is the maximum; inactive means score below 0.9;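 on AC50: MIG protein level measured by immunoassay in the treated endothelial cultures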). The conditions noted are these: primary human endothelial cells (HUVEC); actives raise or lower the signal. Put shortly: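 HUVEC primary endothelial cultures dosed with chemical; MIG quantified by ELISA at 24 h. Data fitted bidirectionally against DMSO control, with parallel SRB total-protein staining for cytotoxicity.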

Test [16] deals with Retinoic acid receptor alpha (Homo sapiens) (UniProt P10276). Put plainly: ATG_RARa_TRANS: Attagene TRANS-FACTORIAL HepG2 Assay for human Retinoic Acid Receptor alpha (RARa) (AID 2283005). Put shortly: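 Reporter transcripts, measured by RT-PCR with fluorescent labeling and capillary electrophoresis after 24 h dosing, reflect activity of an exogenous human RARa–GAL4 fusion in transiently transfected HepG2. Fitted for increase relative to DMSO.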
Sequence of Retinoic acid receptor alpha (Homo sapiens) (P10276 whole entry, looked up, the tested form may be a part): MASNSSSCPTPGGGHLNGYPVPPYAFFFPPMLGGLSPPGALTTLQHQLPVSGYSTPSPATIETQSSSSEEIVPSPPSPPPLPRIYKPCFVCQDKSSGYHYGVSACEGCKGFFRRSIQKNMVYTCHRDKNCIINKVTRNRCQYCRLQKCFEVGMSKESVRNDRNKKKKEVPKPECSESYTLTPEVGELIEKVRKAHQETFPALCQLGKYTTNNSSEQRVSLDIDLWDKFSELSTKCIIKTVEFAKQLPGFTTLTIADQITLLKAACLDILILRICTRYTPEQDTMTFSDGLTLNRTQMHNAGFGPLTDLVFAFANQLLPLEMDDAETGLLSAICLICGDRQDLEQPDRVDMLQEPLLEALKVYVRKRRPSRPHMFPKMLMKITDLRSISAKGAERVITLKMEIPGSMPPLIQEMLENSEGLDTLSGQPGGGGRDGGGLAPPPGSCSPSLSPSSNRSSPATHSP

Test [17] has as its target Nuclear receptor subfamily 1 group I member 2 (Homo sapiens) (UniProt O75469). Put plainly: ATG_PXR_TRANS: Attagene TRANS-FACTORIAL HepG2 Assay for human Pregnane X Receptor (PXR) (AID 2283008). The method in brief:
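Read-out is fluorescence of labelled reporter cDNA fragments separated by capillary electrophoresis after RT-PCR and HpaI digestion. Source: HepG2 cells carrying PXR-GAL4/UAS reporter constructs, treated 24 h; activity fitted upward relative to DMSO.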

For test [18], the target named is human Retinoic Acid Receptor gamma (RARg), RARG (gene 5916) (UniProt P13631). Put plainly: ATG_RARg_TRANS: Attagene TRANS-FACTORIAL HepG2 Assay for human Retinoic Acid Receptor gamma (RARg) (AID 2283009). The method in brief: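 HepG2 transiently transfected with GAL4-UAS reporter units and chimeric NR-Gal4 constructs; 24 h compound exposure. Reporter mRNA quantified by RT-PCR, FAM labeling, HpaI digestion and capillary electrophoresis; gain-of-signal versus DMSO.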
Sequence of human Retinoic Acid Receptor gamma (RARg), RARG (gene 5916) (P13631 whole entry, looked up, the tested form may be a part): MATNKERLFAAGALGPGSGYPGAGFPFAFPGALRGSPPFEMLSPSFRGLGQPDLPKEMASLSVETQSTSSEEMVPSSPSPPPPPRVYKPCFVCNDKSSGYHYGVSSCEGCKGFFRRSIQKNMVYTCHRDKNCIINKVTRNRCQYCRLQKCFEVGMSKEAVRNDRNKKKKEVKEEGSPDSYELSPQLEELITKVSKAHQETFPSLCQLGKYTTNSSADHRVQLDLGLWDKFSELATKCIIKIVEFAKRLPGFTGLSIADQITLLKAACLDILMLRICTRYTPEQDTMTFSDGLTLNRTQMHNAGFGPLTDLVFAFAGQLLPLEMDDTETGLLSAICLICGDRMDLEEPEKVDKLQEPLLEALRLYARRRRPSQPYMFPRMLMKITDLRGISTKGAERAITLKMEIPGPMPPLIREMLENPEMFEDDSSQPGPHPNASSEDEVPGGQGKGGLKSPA

Test [19] has as its target human Peroxisome Proliferator-activated Receptor alpha (PPARa), PPARA (gene 5465) (UniProt Q07869). Nature of the test: ATG_PPARa_TRANS: Attagene TRANS-FACTORIAL HepG2 Assay for human Peroxisome Proliferator-activated Receptor alpha (PPARa) (AID 2283001). Put shortly: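 Read-out is fluorescence of reporter cDNA fragments resolved by capillary electrophoresis after RT-PCR. Human HepG2 liver cells carried transfected PPARa-Gal4 chimera and GAL4-UAS reporter units, treated 24 h; activity scored as increase over DMSO.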

Inconclusive results are not listed. Where a structure was tested more than once in an assay, its records may differ in their call. Active and inactive are the calls of the source. How the source made its calls, unless noted: active means hit-call score of the fitted dose curve at least 0.9, where 1 is the maximum; inconclusive means response in the unintended direction; inactive means score below 0.9.

Sequence of human Peroxisome Proliferator-activated Receptor delta (PPARd), PPARD (gene 5467) (Q03181 whole entry, looked up, the tested form may be a part): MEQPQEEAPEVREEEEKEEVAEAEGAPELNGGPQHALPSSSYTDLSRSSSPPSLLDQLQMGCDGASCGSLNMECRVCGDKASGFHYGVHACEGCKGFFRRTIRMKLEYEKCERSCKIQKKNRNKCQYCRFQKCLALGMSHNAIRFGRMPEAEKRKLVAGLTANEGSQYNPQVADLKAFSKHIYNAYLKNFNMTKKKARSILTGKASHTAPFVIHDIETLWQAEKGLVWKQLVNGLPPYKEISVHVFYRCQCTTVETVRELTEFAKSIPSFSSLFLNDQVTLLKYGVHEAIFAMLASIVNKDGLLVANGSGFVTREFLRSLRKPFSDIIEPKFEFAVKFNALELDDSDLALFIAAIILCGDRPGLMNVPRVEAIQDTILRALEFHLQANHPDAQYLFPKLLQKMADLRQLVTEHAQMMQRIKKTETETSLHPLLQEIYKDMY
Sequence of human Retinoid X Receptor beta (RXRb), RXRB (gene 6257) (P28702 whole entry, looked up, the tested form may be a part): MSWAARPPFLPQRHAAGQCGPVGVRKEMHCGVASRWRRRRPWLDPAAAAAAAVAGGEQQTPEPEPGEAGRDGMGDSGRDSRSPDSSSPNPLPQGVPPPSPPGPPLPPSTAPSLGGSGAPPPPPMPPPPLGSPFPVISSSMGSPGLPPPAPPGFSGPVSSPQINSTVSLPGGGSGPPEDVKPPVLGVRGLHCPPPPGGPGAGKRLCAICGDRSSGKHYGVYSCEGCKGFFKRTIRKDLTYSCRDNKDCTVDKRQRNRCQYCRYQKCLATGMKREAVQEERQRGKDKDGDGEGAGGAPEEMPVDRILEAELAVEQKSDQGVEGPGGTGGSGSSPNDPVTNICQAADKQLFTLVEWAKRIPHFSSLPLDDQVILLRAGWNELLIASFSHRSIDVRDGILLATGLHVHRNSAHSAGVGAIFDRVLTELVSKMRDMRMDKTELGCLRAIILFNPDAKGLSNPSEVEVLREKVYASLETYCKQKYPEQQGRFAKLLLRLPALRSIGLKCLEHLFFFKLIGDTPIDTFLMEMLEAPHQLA
Sequence of human Retinoic Acid Receptor beta (RARb), RARB (gene 5915) (P10826 whole entry, looked up, the tested form may be a part): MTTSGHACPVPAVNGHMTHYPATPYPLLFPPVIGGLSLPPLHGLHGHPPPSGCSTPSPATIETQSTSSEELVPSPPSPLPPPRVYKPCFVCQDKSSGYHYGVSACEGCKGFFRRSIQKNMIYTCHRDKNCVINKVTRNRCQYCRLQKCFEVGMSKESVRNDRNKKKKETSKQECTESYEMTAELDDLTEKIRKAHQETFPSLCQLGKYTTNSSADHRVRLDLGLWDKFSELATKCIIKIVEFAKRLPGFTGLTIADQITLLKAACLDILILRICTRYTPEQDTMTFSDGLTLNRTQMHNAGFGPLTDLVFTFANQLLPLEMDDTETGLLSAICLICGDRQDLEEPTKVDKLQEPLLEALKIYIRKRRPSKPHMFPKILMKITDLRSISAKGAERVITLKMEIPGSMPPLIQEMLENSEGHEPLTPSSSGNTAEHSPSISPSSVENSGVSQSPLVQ
Sequence of E-selectin (Homo sapiens) (P16581 whole entry, looked up): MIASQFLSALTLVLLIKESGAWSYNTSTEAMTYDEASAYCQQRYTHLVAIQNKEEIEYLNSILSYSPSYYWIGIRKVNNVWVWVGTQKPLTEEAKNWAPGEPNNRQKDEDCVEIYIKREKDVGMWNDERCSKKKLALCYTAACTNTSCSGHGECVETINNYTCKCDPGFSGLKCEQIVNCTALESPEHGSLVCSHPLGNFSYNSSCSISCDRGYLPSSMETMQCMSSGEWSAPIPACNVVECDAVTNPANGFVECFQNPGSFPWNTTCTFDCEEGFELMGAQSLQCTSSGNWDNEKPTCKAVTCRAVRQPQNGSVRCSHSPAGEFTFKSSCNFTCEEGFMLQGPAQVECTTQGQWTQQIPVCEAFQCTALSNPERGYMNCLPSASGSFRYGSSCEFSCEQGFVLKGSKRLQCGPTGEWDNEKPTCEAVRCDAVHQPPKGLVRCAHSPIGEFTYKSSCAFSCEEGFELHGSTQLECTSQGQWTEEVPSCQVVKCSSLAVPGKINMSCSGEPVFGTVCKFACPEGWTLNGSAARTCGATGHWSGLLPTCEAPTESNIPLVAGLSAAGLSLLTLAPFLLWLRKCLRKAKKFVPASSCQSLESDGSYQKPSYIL
Sequence of human Thyroid Receptor alpha (THRa1), THRA (gene 7067) (P10827 whole entry, looked up, the tested form may be a part): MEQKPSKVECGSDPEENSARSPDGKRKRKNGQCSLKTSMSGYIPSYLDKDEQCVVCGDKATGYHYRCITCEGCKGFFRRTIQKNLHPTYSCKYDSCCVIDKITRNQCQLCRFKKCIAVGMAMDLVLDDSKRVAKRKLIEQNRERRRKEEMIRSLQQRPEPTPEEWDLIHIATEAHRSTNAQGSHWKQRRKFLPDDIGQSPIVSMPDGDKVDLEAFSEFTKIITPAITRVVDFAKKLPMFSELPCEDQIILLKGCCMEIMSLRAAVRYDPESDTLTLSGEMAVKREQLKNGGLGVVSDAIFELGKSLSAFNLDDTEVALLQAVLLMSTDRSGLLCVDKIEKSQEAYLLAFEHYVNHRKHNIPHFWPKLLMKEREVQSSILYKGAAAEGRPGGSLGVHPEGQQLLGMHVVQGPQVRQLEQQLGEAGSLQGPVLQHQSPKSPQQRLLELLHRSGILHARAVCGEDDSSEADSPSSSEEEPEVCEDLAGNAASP
Sequence of Nuclear receptor subfamily 1 group I member 2 (Homo sapiens) (O75469 whole entry, looked up, the tested form may be a part): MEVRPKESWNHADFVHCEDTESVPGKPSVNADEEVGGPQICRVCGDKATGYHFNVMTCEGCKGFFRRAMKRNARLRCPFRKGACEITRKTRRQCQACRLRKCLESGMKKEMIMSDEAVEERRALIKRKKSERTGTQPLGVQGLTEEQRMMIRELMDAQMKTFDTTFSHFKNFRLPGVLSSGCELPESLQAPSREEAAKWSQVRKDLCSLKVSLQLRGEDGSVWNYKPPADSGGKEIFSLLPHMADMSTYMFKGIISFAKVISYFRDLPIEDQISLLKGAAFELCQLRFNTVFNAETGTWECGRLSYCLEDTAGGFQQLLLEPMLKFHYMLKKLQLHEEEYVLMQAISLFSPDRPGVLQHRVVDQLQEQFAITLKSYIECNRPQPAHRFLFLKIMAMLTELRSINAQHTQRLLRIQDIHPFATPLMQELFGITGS

By AC50 is commonly meant the concentration giving half of the maximal activity seen. For `CCC(C)(C)C1CCC(O)CC1` (centres undefined), the outcome in test [1], in test [2], in test [3], in test [4], in test [5] and in test [6] was inactive. Further, the result in test [8], in [9], in test [10], in [11], in test [12] and in test [13] was inactive. In addition, the outcome in test [14] and in test [15] was inactive. Further, the AC50 in [7] is 58.7 µM (active) [middle of 4 runs].
On to `C#C[C@]1(O)CC[C@H]2[C@@H]3CCC4=CC(=O)CC[C@@H]4[C@H]3CC[C@@]21C`, for which the call in [1], in test [2], in test [3], in test [16], in test [5] and in test [17] was inactive. Moreover, the outcome in test [18], in test [6], in [7], in test [8], in test [10] and in test [12] was inactive. Further, in [15], the result was inactive. Further, the AC50 in test [4] was 4.1 µM (active); in test [17], 26.6 µM (active); in [9] it was 11.5 µM (active); in test [11], 6.01 µM (active); in test [13], 7.59 µM (active); in [14], 5.01 µM (active).
Take `CC(C)(C)c1cccc(C(C)(C)C)c1O`: the compound was called inactive in [1], in test [2], in [3], in test [16], in test [5] and in test [18]. Besides, the outcome in test [8], in [9], in [10], in test [11], in test [12] and in test [13] was inactive. Moreover, the result in test [14] and in test [15] was inactive. In addition, the AC50 was 36.4 µM (active) in test [4], 68.8 µM (active) in test [6] and 33.5 µM (active) in [7].
With `O=C(/C=C/c1ccc(O)cc1)CC(=O)/C=C/c1ccc(O)cc1`, the call in test [19], in test [3], in test [18], in test [6], in [7] and in [8] was inactive. In addition, the AC50 in [5] is 3.49 µM (active).
`CC[C@H](c1ccc(O)cc1)[C@@H](CC)c1ccc(O)cc1`: the compound was classed as inactive in test [1], in test [5], in test [6] and in test [8]. In addition, the AC50 in test [2] was 36.4 µM (active); in test [4], 15.9 µM (active); in test [7], 3.79 µM (active) [middle of 4 runs]; in [9], 34.8 µM (active); in test [10], 24.3 µM (active); in test [11], 32.1 µM (active). The AC50 in test [12] was 20 µM (active); in [13], 20.9 µM (active); in [14] it was 33.6 µM (active); in [15] it was 37.4 µM (active).
Consider `CN1CCN(c2ccccc2/C=C2\SCCN(c3ccc(Cl)c(Cl)c3)C2=O)CC1`, for which the outcome in [2], in test [6], in [9] and in test [15] was inactive. Moreover, the AC50 in [4] is 5.3 µM (active); in [5], 0.865 µM (active); in [17], 3.7 µM (active); in test [10], 30.9 µM (active); in test [11] it was 7.36 µM (active); in [12] it was 20 µM (active). In addition, the figures for the AC50 in test [13] and in test [14] were 11.3 µM (active) and 3.55 µM (active), respectively.

The record behind these values is PubChem BioAssay (EPA / NIEHS).
